Screening results as filed in PubChem BioAssay.
Rab9 prom act: qHTS Assay for Rab9 Promoter Activators; Potency, µM (top dose mostly 9.22 µM), inactives show top-dose activation, negative = inhibition, hits mostly activators; 320,000 tested, 2.8% active; Huh7 Rab9 promoter-luciferase reporter, luminescence, 24 h; AID 485297, 2010; also: % of control where 0% means no effect; nearly all actives have a fitted effect of over 60% in size
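Huh7 cells stably carrying a Rab9 promoter-luciferase reporter, 1500 cells per well in OP-MEM I with 10% FBS, treated with compound 24 hours at 37C. Luciferase activity read by luminescence after 10 minutes with Amplite reagent.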
ELG1 genotox: qHTS screen for small molecules that induce genotoxicity in human embryonic kidney (HEK293T) cells expressing luciferase-tagged ELG1 | HEK293T ELG1-luciferase reporter, luminescence, 16 h | Potency, µM (doses to about 46 µM), inactives show at the highest dose activity change, positive = activation, actives largely listed as activators | 330,000 tested, 1.3% active | AID 504466, 2011; also: % of control where 0% means no effect; nearly all actives have a fitted effect of over 60% in size
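Genotoxicity was scored as increased ELG1-luciferase reporter signal, measured by ONE-Glo luminescence (30 min, room temperature). Compound or vehicle exposure of the HEK293T reporter cells lasted 16 hr at 37°C.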
SMN2 splice enh: qHTS Assay for Enhancers of SMN2 Splice Variant Expression; HEK293 SMN2-luciferase splicing reporter, luminescence, 30-36 h; AID 1458, 2008; 210,000 tested, 2.8% active; Potency, µM (series often up to 46.1 µM), for the others: top-dose activity change, positive = activation, hits mostly activators; also: % of control where 0% means no effect; nearly all actives have a fitted effect of over 55% in size
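qHTS luciferase splicing reporter: luminescence rises when SMN2 exon 7 is included in transfected HEK293 cells. Compound exposure lasted 30-36 h at 37C, with 4.5 mM final sodium butyrate as control, followed by a ONE-Glo read.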
NPC1 prom act: qHTS Assay for NPC1 Promoter Activators; Huh7 NPC1 promoter luciferase reporter, 24 h; Potency, µM (highest dose often 9.22 µM), for the others: at the highest dose activation, hits mostly activators; 320,000 tested, 2.4% active; AID 485313, 2010; also: % of control where 0% means no effect; nearly all actives have a fitted effect of over 60% in size
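Luminescence read-out of NPC1 promoter-driven luciferase in stably transfected Huh7 cells; compounds delivered in DMSO and left 24 h at 37C, 5% CO2, qHTS titration format.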
FLuc counter: qHTS profiling assay for firefly luciferase inhibitor/activator using purifed enzyme and Km concentrations of substrates (counterscreen for miR-21 project) | Luciferin 4-monooxygenase (Photinus pyralis), P08659 | purified FLuc, Km substrates, luminescence inhibition | Potency, µM (top dose mostly 57.5 µM), for the others: at the top dose activity change, negative = inhibition, most hits filed as inhibitors | 360,000 tested, 6.9% active;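 also: plate controls were vehicle for no effect and reference inhibitor for full effect; nearly all actives have a fitted effect of over 55% in size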
Target sequence (P08659 whole entry, looked up): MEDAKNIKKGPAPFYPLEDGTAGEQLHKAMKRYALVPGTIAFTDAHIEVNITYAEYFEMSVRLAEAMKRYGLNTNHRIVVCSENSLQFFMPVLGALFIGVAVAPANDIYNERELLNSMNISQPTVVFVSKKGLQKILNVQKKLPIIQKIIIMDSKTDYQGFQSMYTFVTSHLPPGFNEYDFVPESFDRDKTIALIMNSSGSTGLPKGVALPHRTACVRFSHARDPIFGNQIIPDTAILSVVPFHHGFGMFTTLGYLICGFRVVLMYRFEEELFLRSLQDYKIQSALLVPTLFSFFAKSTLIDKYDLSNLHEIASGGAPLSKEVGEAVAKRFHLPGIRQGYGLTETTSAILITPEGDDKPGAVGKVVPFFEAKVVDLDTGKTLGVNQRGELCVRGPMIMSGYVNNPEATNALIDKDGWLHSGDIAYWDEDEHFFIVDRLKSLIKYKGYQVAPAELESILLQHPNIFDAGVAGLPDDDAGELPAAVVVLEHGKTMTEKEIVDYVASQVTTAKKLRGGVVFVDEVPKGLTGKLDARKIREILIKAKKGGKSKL
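Purified P. pyralis luciferase, 10 nM final, with Km-level 10 uM D-luciferin and 10 uM ATP in 50 mM Tris acetate pH 7.5, 10 mM Mg acetate, 0.01% Tween-20, 0.05% BSA; 6-point qHTS titration about 60 µM downward; luminescence read.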
* = called active by the depositor; ? = inconclusive; . = no result shown; [ ] = dose if it differs, or a comment. Only some compounds are listed: those with a hit (about 7.4% of all), similar ones and a draw of the others. Calls follow the shape of the dose curve; as a rule, active = well fitted curve in the direction sought with a large enough effect; inconclusive = small, poorly fitted or top-dose-only effect, or another doubt; inactive = no such curve, though single readings can be large; an effect the other way counts as inactive or inconclusive. Potency is read from the fitted curve at half-maximal effect.

SMILES	Rab9 prom act	ELG1 genotox	SMN2 splice enh	NPC1 prom act	FLuc counter
Cc1cc(C)cc(OCC(=O)N2CCC(c3nc4ccccc4o3)CC2)c1	.	.	.	.	-10%
FC(F)(F)c1ccccc1/C=N/N1CCN(Cc2ccccc2)CC1	25%	17%	11%	23%	19µM*
O=C(Nc1ccc(O)c(C(=O)O)c1)Oc1ccccc1	12%	3%	.	1%	13µM*
Cc1sc2ncnc(N/N=C/c3cccc(O)c3)c2c1C	-4%	?	?	2%	11µM*
CCC(C)NC(=O)c1cc(-c2ccc(OC)cc2)on1 (stereo unspecified)	3.2µM*	?	10µM*	2.8µM*	6µM*
Cc1ccc(C)c(NC(=O)c2cc(=O)c3cc(C)cc(C)c3o2)c1	.	.	-1%	.	-1%
CC(=O)c1cccc(N=Cc2c(O)c3ccccc3oc2=O)c1	-1%	2%	.	-5%	1.7µM*
COc1ccc2c(c1)CCc1sc(NC(=O)c3ccc(C)cc3)nc1-2	3%	-6%	-31%	0%	8.5µM*
COc1ccc2nc(NC(=O)c3cccc(N4C(=O)CCC4=O)c3)sc2c1	2%	4%	.	2%	0.85µM*
Cc1ccc(C(=O)COc2ccccc2N2C(=O)c3ccccc3C2=O)cc1	?	?	20µM*	?	-3%
O=C(CSc1nnc(NC(=O)c2ccccc2[N+](=O)[O-])s1)NCC1CCCO1 (stereo unspecified)	4%	2%	.	6%	17µM*
CCCOc1ccc(C(=O)Nc2ccc(S(=O)(=O)Nc3cc(C)nc(C)n3)cc2)cc1	-1%	-4%	.	1%	15µM*
N/C(=N\OC(=O)c1ccc(F)cc1)c1cccc([N+](=O)[O-])c1	?	?	.	?	0.24µM*
COc1cc2ccccc2cc1C(=O)Nc1ccc(C)cc1	3%	?	.	18%	3µM*
COCCNC(=O)CN1C(=O)CCn2nc(-c3cn(C)c4ccccc34)cc21	.	.	.	.	-6%
Cc1ccc2nc(-c3cc(NC(=O)COc4ccc(C)c(C)c4)ccc3Cl)oc2c1	.	.	6%	.	?
O=C(NNc1nc2c(F)cccc2s1)C1=COCCO1	3%	1%	3%	0%	1%
Cc1nnc(N2CCN(c3ccc(Cl)cc3)CC2)c2c1nnn2Cc1ccc(F)cc1	.	.	1%	.	0%
O=C(c1cc(-c2ccc(O)cc2)on1)N1CCCCCC1	2.5µM*	?	.	1.3µM*	13µM*
O=C(O)c1cc(N/N=C/c2cccs2)ccc1Cl	?	?	11µM*	?	9.5µM*
Cc1cccc(NC(=O)CSc2nc(-c3cccs3)cc(C(F)(F)F)c2C#N)c1	.	.	19%	.	-6%
COc1ccc(CC2(CO)CCN(Cc3cccnc3)CC2)cc1	?	5%	.	-1%	15µM*
Cc1cccc(N=C2NC(=O)/C(=C/c3cccn3C)S2)c1	14%	16%	.	10%	12µM*
COc1cccc(-c2cc(C(=O)N3CCN(c4ncccn4)CC3)c3ccccc3n2)c1	2%	-13%	35µM*	11%	?
Cc1ccc(-c2nc3ccccc3s2)cc1NC(=S)NC(=O)c1ccccc1	12%	?	-6%	12%	9.5µM*
SMILES	Rab9 prom act	ELG1 genotox	SMN2 splice enh	NPC1 prom act	FLuc counter
Cc1ccc(NC(=O)/C=C/c2ccc3c(c2)OCO3)cc1S(=O)(=O)N1CCOCC1	-17%	-11%	-51%	-3%	11µM*
COc1ccc(C(=O)Nc2ccccc2-c2nc3ccccc3s2)c(OC)c1	.	.	.	.	-8%
Cc1cc(C)cc(NC(=O)C(=O)NCC(c2cccnc2)N2CCc3ccccc32)c1 (stereo unspecified)	.	.	.	.	2%
COC(=O)c1nnc(C(=O)NCc2ccccc2)c2[nH]c3ccc(OC)cc3c12	.	.	6%	.	.
CSc1nnc2[nH]c(=O)cc(C)n12	.	.	.	.	7%
Cc1cc2nc3c(=O)n(C)c(=O)n(C)c3nc2cc1N=CN(C)C	.	.	-2%	.	-3%
N#CC1=C(N)N(c2ccc(Cl)cc2)C2=C(C(=O)CCC2)C1c1cc(CN2CCOCC2)cs1 (stereo unspecified)	.	.	-3%	.	-5%
O=C(Cc1cccs1)N/N=C/C(Br)=C/c1ccccc1	4µM*	?	?	3.2µM*	?
